Compound activity: PubChem BioAssay, National Center for Advancing Translational Sciences (NCATS)
Most compounds without a hit are left out; they make up all but 19% or so of the library.
DT40 TDP1 CPT – DT40-hTDP1 cell growth loss with CPT; chicken DT40 Tdp1-/-;hTDP1 cells + 20 nM CPT, ATP luminescence, 48 h; actives 12% (n = 420,000); AID 686979; Potency, µM (top dose mostly 46.2 µM), for the others: at the top dose activity change, negative = growth inhibition, actives largely listed as inhibitors; also: potency is read from the fitted curve at half-maximal effect; nearly all actives have a fitted effect of over 55% in size
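Cell growth measured by CellTiter-Glo luminescence after a minimum 48 h, 37 C compound exposure with 20 nM CPT in Tdp1-knockout DT40 cells stably expressing hTDP1, seeded 400/well; qHTS titration format.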
ELG1 DNA repair – blocks ELG1-dependent DNA repair in HEK293T cells; HEK293T ELG1-luciferase reporter, luminescence, 16 h; DNA damage induced by 5-fluorouridine; actives 2.3% (n = 330,000); Potency, µM (highest dose often 46.1 µM), inactives show top-dose activity change, negative = inhibition, usual class: inhibitors; also: potency is read from the fitted curve at half-maximal effect; nearly all actives have a fitted effect of over 55% in size
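5-Fluorouridine DNA damage + compound/DMSO, 2,000 cells/well, 16 h, 37 °C/5% CO2. ONE-Glo, 30 min RT, luminescence. Readout = decrease in reporter signal.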
IL-1B inflam inh – inhibitors of inflammasome signaling (IL-1 beta secretion); THP-1 LPS/ATP IL-1B secretion, AlphaLISA, 16 h; hits give low values; activity change, % at 57.5 µM; actives 4.7% (n = 360,000); in the data active = activity change below about -50%; inconclusive = mostly about -30% to -49%
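Secreted IL-1B measured by AlphaLISA bead assay after 16 h compound exposure of THP-1 cells; compounds (final up to 57.5 uM) added 1 h before LPS (250 ng/mL) and ATP (1.25 mM) stimulation; lower signal means less secretion.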
TDP1 cell noCPT – qHTS for Inhibitors of human tyrosyl-DNA phosphodiesterase 1 (TDP1): qHTS in cells in absence of CPT; DT40 Tdp1-/- hTDP1 cells, no CPT, ATP luminescence, 48 h; Potency, µM (series often up to 46.2 µM), without a hit: at the highest dose activity change, negative = growth inhibition, usual class: inhibitors; actives 15% (n = 420,000); AID 686978, 2013; also: potency is read from the fitted curve at half-maximal effect; nearly all actives have a fitted effect of over 55% in size
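A cellular qHTS used chicken DT40 cells lacking endogenous Tdp1 but carrying stably transfected human TDP1. Compounds were applied without camptothecin, and cell growth kinetics were judged by ATP-dependent luminescence after ≥48 hr.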
HT1080 IDH1KD tx – HT-1080 IDH1 knockdown cell toxicity (counter line); AID 686971; actives 2% (n = 360,000); Potency, µM (series often up to 46.1 µM), inactives show at the top dose activity, negative = toxicity, usual class: cytotoxic; HT-1080 IDH1 knockdown viability, ATP luminescence, 48 h;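 also: potency is read from the fitted curve at half-maximal effect; 0% = DMSO wells and -100% = cell-free medium wells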
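Using the IDH1-knockdown HT-1080 line run in the same batch and compound series as the NT line, viability after 48 h at 37 °C was determined by CellTiter-Glo luminescence and expressed as % activity.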
HT1080-NT tox – kills 2HG-producing HT-1080-NT fibrosarcoma cells. Potency, µM (highest dose often 46.1 µM), without a hit: at the highest dose activity, negative = less viability, usual class: cytotoxic. actives 1.6% (n = 360,000). HT-1080-NT fibrosarcoma viability, CellTiter-Glo ATP luminescence, 48 h;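 also: NT is the 2HG producing partner of a matched IDH1 knockdown line; potency is read from the fitted curve at half-maximal effect; 0% = DMSO-treated cells and -100% = media-only wells without cells; nearly all actives have a fitted effect of over 55% in size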
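A 48-hour cytotoxicity screen used HT-1080-NT cells plated 2 hours before compound delivery. ATP-based CellTiter-Glo luminescence measured viability, normalized to DMSO and no-cell controls.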
An asterisk follows results filed as active; [ ] = dose if it differs, or a comment. Unless noted, calls follow the shape of the dose curve; as a rule, active = well fitted curve in the direction sought with a large enough effect; inconclusive = small, poorly fitted or top-dose-only effect, or another doubt; inactive = no such curve, though single readings can be large; an effect the other way counts as inactive or inconclusive. Unless noted, % is scaled to controls: 0 for no effect and ±100 for the full control effect.

What do the screens show for `O=C(Nc1ccc(-c2csc(Nc3ccc(Cl)cc3)n2)cc1)c1ccccc1`?
DT40 TDP1 CPT: inconclusive; ELG1 DNA repair: 18%; IL-1B inflam inh: 12; TDP1 cell noCPT: inconclusive; HT1080 IDH1KD tx: -2%; HT1080-NT tox: -4%

Results for O=C(Nc1ccc(O)c2c(=O)cc(-c3cccc(Cl)c3)oc12)c1ccc(F)cc1 ?
DT40 TDP1 CPT: inconclusive; ELG1 DNA repair: 21%; IL-1B inflam inh: 33; TDP1 cell noCPT: 13µM*; HT1080 IDH1KD tx: -9%; HT1080-NT tox: 1%

What do the screens show for `Cc1ccc(S(=O)(=O)CC(=O)N2CCN(c3ccc([N+](=O)[O-])cc3)CC2)cc1`?
DT40 TDP1 CPT: 13µM*; ELG1 DNA repair: 10µM*; IL-1B inflam inh: -21; TDP1 cell noCPT: inconclusive; HT1080 IDH1KD tx: -20%; HT1080-NT tox: -24%

Results for O=C1C=CN2CCCCC2CC1 (stereo not given) ?
DT40 TDP1 CPT: 10µM*; ELG1 DNA repair: inconclusive; IL-1B inflam inh: 66; TDP1 cell noCPT: 16µM*; HT1080 IDH1KD tx: 0%; HT1080-NT tox: 2%

Results for CN(C)c1ccc(C(CNS(=O)(=O)c2ccc([N+](=O)[O-])cc2)N2CCCC2)cc1 (stereo not given) ?
DT40 TDP1 CPT: inconclusive; ELG1 DNA repair: 10%; IL-1B inflam inh: inconclusive; TDP1 cell noCPT: inconclusive; HT1080 IDH1KD tx: -1%; HT1080-NT tox: -5%

How did CC1CN(c2nc3c(c(=O)n(C)c(=O)n3C)n2Cc2c(F)cccc2Cl)CC(C)O1 (stereo not given) do in these assays?
DT40 TDP1 CPT: -32%; ELG1 DNA repair: -4%; IL-1B inflam inh: -22; TDP1 cell noCPT: inconclusive; HT1080 IDH1KD tx: 5%; HT1080-NT tox: 2%

How did Cc1nnc(NC(=O)c2c(-c3ccccc3)noc2C)s1 do in these assays?
DT40 TDP1 CPT: -15%; ELG1 DNA repair: 0%; IL-1B inflam inh: 11; TDP1 cell noCPT: -29%; HT1080 IDH1KD tx: 1%; HT1080-NT tox: 6%

Results for Cc1ccccc1-c1cc(C(=O)NCc2ccc3c(c2)OCO3)nn1CC1CC(c2cccc([N+](=O)[O-])c2)=NO1 (stereo not given) ?
DT40 TDP1 CPT: -7%; ELG1 DNA repair: -26%; IL-1B inflam inh: -13; TDP1 cell noCPT: inconclusive; HT1080 IDH1KD tx: -6%; HT1080-NT tox: 8%

What do the screens show for `CCCOc1ccc(C2c3c(oc4ccccc4c3=O)C(=O)N2c2nnc(C(C)C)s2)cc1` (stereo not given)?
DT40 TDP1 CPT: -3%; TDP1 cell noCPT: -2%

How did COc1ccccc1CNC(=O)C1CCN(S(=O)(=O)c2ccc3c(c2)NC(=O)CO3)CC1 do in these assays?
DT40 TDP1 CPT: 4%; ELG1 DNA repair: 12%; IL-1B inflam inh: -4; TDP1 cell noCPT: -22%; HT1080 IDH1KD tx: 0%; HT1080-NT tox: 1%

What do the screens show for `O=C(NCc1ccccc1)C1=C[C@H](c2coc3ccccc3c2=O)C[C@H](OCc2ccc(CO)cc2)O1`?
DT40 TDP1 CPT: inconclusive; ELG1 DNA repair: inconclusive; IL-1B inflam inh: inconclusive; TDP1 cell noCPT: inconclusive; HT1080 IDH1KD tx: -3%; HT1080-NT tox: -2%

How did COc1cccc(-c2cnc(C(O)c3ccc(Cl)c(Cl)c3)[nH]2)c1 (stereo not given) do in these assays?
DT40 TDP1 CPT: 21µM*; IL-1B inflam inh: 21; TDP1 cell noCPT: inconclusive; HT1080 IDH1KD tx: -18%; HT1080-NT tox: -4%

Results for Cc1ccc(-c2cc(-c3ccccc3[N+](=O)[O-])[nH]n2)c(O)c1 ?
DT40 TDP1 CPT: inconclusive; ELG1 DNA repair: inconclusive; IL-1B inflam inh: 30; TDP1 cell noCPT: inconclusive; HT1080 IDH1KD tx: inconclusive; HT1080-NT tox: -14%

How did Cc1ccc(Cl)cc1NC(=O)C(C)n1nnc2sc3c(c2c1=O)CCCC3 (stereo not given) do in these assays?
DT40 TDP1 CPT: 26µM*; TDP1 cell noCPT: 16µM*

How did CCOc1ccc(C2SCC(=O)N2c2c(C)n(C)n(-c3ccccc3)c2=O)cc1 (stereo not given) do in these assays?
DT40 TDP1 CPT: 7%; ELG1 DNA repair: 3%; IL-1B inflam inh: -2; TDP1 cell noCPT: -2%; HT1080 IDH1KD tx: 6%; HT1080-NT tox: 5%

Results for CN(c1cccc(NC(=O)Nc2cccc(Cl)c2)c1)S(C)(=O)=O ?
DT40 TDP1 CPT: inconclusive; ELG1 DNA repair: 19%; IL-1B inflam inh: -25; TDP1 cell noCPT: 16µM*; HT1080 IDH1KD tx: -2%[9.24 µM]; HT1080-NT tox: -29%

Results for Cc1csc(-c2nc3ccccc3n2C(C)c2nc3ccccc3[nH]2)c1 (stereo not given) ?
DT40 TDP1 CPT: inconclusive; IL-1B inflam inh: -6; TDP1 cell noCPT: inconclusive; HT1080 IDH1KD tx: -6%; HT1080-NT tox: -20%

How did OC(c1ccc(Cl)c(F)c1)c1ncc(-c2cccc(F)c2)[nH]1 (stereo not given) do in these assays?
DT40 TDP1 CPT: inconclusive; IL-1B inflam inh: 16; TDP1 cell noCPT: inconclusive; HT1080 IDH1KD tx: inconclusive; HT1080-NT tox: inconclusive

How did CCOc1ccc2nc(N(CCN(CC)CC)C(=O)/C=C/c3cccs3)sc2c1 do in these assays?
DT40 TDP1 CPT: inconclusive; ELG1 DNA repair: -12%; IL-1B inflam inh: -97*; TDP1 cell noCPT: inconclusive; HT1080 IDH1KD tx: -20%; HT1080-NT tox: -28%

Results for O=C(CCCSc1nc(-c2ccco2)cc(C(F)(F)F)n1)Nc1ccc2c(c1)OCO2 ?
DT40 TDP1 CPT: inconclusive; IL-1B inflam inh: inconclusive; TDP1 cell noCPT: 23µM*; HT1080 IDH1KD tx: -24%; HT1080-NT tox: -23%

What do the screens show for `COc1ccc(CC(=O)NNC(=S)NC(=O)c2cc(OC)c(OC)c(OC)c2)cc1`?
DT40 TDP1 CPT: 9.2µM*; IL-1B inflam inh: 21; TDP1 cell noCPT: 7.3µM*; HT1080 IDH1KD tx: inconclusive; HT1080-NT tox: inconclusive

How did COc1cc2c(cc1OC)C(COc1cc(C)cc(C)c1)N(C(=O)c1ccc(S(=O)(=O)N3CCCC3)cc1)CC2 (stereo not given) do in these assays?
DT40 TDP1 CPT: inconclusive; TDP1 cell noCPT: -22%

Results for CCOc1ccc2nc(N3CCC(C(=O)N4CCN(C(=O)c5ccco5)CC4)CC3)sc2c1 ?
DT40 TDP1 CPT: inconclusive; ELG1 DNA repair: inconclusive; IL-1B inflam inh: 1; TDP1 cell noCPT: 23µM*; HT1080 IDH1KD tx: 7%; HT1080-NT tox: 8%

How did Cc1[nH]c2ccccc2c(=O)c1C(=O)/C=C/c1ccccc1 do in these assays?
DT40 TDP1 CPT: 5.2µM*; ELG1 DNA repair: 8.2µM*; IL-1B inflam inh: -101*; TDP1 cell noCPT: 2.3µM*; HT1080 IDH1KD tx: inconclusive; HT1080-NT tox: -4%

How did CC(=O)c1cn(CCOc2ccccc2C)c2ccccc12 do in these assays?
DT40 TDP1 CPT: 8.2µM*; ELG1 DNA repair: inconclusive; IL-1B inflam inh: -16; TDP1 cell noCPT: 5.8µM*; HT1080 IDH1KD tx: -20%; HT1080-NT tox: inconclusive
